# Reference: article PMC7862700, “An all-to-all approach to the identification of sequence-specific readers for epigenetic DNA modifications on cytosine”
# Legend:
# Experiment in all cases: DAPPL (digital affinity profiling via proximity ligation, sequencing); 10 mM Tris-HCl pH 7.5, 50 mM NaCl, 1 mM DTT, 4% glycerol, room temperature, 30 min; GST-TFs on glutathione beads, 16-mer random dsDNA library, 0.1% formaldehyde crosslink after washing; high values mean tight binding
# HSF1 = HSF1 (Homo sapiens, UniProt Q00613 1-529); conditions: protein: recombinant; tags: N-terminal GST; chain copies: 3; dsDNA, one strand shown
# HSF1, sequence (Q00613 whole entry, the tested form may be a part): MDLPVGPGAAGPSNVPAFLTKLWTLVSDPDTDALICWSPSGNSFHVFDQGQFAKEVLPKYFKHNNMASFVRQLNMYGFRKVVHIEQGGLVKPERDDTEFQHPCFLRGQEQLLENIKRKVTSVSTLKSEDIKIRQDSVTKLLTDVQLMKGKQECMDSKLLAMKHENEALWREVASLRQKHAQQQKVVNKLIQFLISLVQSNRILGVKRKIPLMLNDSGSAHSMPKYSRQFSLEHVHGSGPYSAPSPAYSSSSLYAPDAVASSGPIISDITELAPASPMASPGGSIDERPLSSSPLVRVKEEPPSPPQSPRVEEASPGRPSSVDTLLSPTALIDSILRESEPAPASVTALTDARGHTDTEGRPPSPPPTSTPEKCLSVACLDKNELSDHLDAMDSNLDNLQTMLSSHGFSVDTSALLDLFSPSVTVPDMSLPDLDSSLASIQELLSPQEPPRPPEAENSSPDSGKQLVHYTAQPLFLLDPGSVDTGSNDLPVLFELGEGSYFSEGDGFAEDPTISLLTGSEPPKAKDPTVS
# How it was run: (§1)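 Pools were built from human transcription factors expressed in yeast as GST fusions, captured on glutathione beads and DNA-barcoded, along with a tag-only sample. Incubation with 200 nmole of a 16-mer random double-stranded DNA library lasted 30 min at room temperature in Tris/NaCl/DTT/glycerol buffer, and was followed by washing, 0.1% formaldehyde crosslinking, proximity ligation, PCR amplification and Illumina NextSeq500 sequencing. Binding signal is the quotient of each hexamer's read frequency for a factor and its frequency for the tag-only sample.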
# CRX = CRX (Homo sapiens, UniProt O43186 1-299); conditions: protein: recombinant; tags: N-terminal GST; dsDNA, one strand shown
# CRX, sequence (O43186 whole entry): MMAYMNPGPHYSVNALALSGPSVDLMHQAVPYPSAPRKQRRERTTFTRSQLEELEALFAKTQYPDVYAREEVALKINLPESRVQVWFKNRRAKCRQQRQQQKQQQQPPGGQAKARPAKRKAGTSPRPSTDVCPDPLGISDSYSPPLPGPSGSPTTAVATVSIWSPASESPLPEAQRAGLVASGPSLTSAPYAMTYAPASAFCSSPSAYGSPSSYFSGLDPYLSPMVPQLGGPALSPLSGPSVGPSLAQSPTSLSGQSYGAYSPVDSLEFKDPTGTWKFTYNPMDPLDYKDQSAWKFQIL
# How it was run: as §1
# SPI1 = SPI1 (Homo sapiens, UniProt P17947 1-270); conditions: protein: recombinant; tags: N-terminal GST; dsDNA, one strand shown
# How it was run: as §1
# ELF3 = target: T1, ELF3 (Homo sapiens, UniProt P78545 1-371); conditions: protein: recombinant; tags: N-terminal GST; dsDNA, one strand shown
# T1 sequence: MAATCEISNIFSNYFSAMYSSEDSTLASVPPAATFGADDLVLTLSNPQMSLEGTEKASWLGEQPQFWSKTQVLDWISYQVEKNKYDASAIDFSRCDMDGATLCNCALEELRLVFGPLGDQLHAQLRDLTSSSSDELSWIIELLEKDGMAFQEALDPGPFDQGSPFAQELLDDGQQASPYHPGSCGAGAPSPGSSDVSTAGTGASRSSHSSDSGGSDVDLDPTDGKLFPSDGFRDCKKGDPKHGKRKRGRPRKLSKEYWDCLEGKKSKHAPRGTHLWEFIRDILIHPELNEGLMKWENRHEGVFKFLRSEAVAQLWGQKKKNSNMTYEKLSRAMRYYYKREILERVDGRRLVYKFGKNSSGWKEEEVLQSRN
# How it was run: as §1
# ETV2 = target: T2, ETV2 (Homo sapiens, UniProt O00321 1-342); conditions: protein: recombinant; tags: N-terminal GST; dsDNA, one strand shown
# T2 sequence: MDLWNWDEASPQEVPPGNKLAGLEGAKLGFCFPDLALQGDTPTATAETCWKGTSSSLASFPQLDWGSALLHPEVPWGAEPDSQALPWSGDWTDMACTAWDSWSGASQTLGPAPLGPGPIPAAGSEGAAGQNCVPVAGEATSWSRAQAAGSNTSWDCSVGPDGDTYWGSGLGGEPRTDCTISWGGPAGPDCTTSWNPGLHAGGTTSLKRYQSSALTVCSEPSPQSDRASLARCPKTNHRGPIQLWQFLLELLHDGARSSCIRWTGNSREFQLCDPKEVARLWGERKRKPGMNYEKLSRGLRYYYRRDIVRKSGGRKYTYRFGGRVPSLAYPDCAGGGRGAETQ
# How it was run: as §1
# ELK1 = target: T3, ELK1 (Homo sapiens, UniProt P19419 1-428); conditions: protein: recombinant; tags: N-terminal GST; dsDNA, one strand shown
# T3 sequence: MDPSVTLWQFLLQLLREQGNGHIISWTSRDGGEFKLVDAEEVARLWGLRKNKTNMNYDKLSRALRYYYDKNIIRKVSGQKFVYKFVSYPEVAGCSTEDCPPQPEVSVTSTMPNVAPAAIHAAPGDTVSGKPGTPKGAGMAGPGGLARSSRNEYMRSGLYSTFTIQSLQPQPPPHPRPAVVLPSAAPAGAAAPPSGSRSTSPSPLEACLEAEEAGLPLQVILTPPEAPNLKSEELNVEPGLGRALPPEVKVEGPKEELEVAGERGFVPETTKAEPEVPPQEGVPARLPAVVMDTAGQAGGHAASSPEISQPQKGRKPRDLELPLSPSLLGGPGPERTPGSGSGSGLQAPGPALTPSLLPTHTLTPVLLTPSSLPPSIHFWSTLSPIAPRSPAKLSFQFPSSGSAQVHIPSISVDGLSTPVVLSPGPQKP
# How it was run: as §1
# EHF = target: T4, EHF (Homo sapiens, UniProt Q9NZC4 1-300); conditions: protein: recombinant; tags: N-terminal GST; dsDNA, one strand shown
# T4 sequence: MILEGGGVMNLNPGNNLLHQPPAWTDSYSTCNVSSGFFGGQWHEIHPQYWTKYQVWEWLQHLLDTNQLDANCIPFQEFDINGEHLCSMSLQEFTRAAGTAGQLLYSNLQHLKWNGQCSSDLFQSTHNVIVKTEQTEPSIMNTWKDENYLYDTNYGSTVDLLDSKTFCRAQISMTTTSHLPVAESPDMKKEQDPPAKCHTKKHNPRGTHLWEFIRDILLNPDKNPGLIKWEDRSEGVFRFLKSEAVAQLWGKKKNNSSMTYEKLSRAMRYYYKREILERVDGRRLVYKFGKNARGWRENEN
# How it was run: as §1
# ELK3 = target: T5, ELK3 (Homo sapiens, UniProt P41970 1-407); conditions: protein: recombinant; tags: N-terminal GST; dsDNA, one strand shown
# T5 sequence: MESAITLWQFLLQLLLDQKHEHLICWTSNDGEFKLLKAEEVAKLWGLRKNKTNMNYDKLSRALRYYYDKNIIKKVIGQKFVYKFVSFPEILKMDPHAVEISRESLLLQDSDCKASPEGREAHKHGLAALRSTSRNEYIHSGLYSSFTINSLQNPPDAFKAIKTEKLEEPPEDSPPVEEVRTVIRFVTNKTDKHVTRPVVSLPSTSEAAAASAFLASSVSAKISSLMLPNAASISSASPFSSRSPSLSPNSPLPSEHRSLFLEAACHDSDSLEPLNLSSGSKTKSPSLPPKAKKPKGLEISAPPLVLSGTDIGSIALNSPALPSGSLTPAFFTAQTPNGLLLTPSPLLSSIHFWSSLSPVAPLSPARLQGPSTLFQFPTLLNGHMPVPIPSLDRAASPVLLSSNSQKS
# How it was run: as §1
# ETV3L = target: T6, ETV3L (Homo sapiens, UniProt Q6ZN32 1-361); conditions: protein: recombinant; tags: N-terminal GST; dsDNA, one strand shown
# T6 sequence: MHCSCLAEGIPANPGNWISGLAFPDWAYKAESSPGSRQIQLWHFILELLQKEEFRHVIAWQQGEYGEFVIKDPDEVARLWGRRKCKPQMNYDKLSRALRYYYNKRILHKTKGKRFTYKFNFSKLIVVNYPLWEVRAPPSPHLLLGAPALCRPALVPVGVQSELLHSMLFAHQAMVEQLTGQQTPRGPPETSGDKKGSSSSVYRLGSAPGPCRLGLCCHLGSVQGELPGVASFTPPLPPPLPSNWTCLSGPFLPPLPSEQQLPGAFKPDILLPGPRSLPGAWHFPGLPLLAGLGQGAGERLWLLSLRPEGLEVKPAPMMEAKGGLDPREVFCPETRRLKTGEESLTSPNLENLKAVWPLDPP
# How it was run: as §1
# SPDEF = target: T7, SPDEF (Homo sapiens, UniProt O95238 1-335); conditions: protein: recombinant; tags: N-terminal GST; dsDNA, one strand shown
# T7 sequence: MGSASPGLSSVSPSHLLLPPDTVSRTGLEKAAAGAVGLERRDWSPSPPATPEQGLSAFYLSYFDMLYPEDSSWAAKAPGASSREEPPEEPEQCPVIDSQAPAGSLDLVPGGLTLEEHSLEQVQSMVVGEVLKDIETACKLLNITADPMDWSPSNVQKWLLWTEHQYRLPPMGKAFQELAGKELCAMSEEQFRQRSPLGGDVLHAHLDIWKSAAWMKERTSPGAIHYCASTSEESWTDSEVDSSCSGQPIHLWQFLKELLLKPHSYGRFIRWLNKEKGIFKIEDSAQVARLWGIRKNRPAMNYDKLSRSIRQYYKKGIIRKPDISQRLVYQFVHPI
# How it was run: as §1
sequence,measurement,setting,value
GGATCA,binding signal,HSF1,"1.1 fold enrichment (6-mer frequency, TF over GST control)"
same,binding signal,CRX,"1.53 fold enrichment (6-mer frequency, TF over GST control)"
GTAGAA,binding signal,SPI1,"1.01 fold enrichment (6-mer frequency, TF over GST control)"
same,binding signal,HSF1,"1.47 fold enrichment (6-mer frequency, TF over GST control)"
same,binding signal,ELF3,"1.06 fold enrichment (6-mer frequency, TF over GST control)"
CGAGAT,binding signal,HSF1,"1.52 fold enrichment (6-mer frequency, TF over GST control)"
same,binding signal,ETV2,"1.07 fold enrichment (6-mer frequency, TF over GST control)"
same,binding signal,CRX,"1.27 fold enrichment (6-mer frequency, TF over GST control)"
GCGATT,binding signal,HSF1,"1.23 fold enrichment (6-mer frequency, TF over GST control)"
same,binding signal,ELF3,"1.04 fold enrichment (6-mer frequency, TF over GST control)"
same,binding signal,CRX,"1.51 fold enrichment (6-mer frequency, TF over GST control)"
AGAATG,binding signal,ELK1,"1.01 fold enrichment (6-mer frequency, TF over GST control)"
same,binding signal,EHF,"1.02 fold enrichment (6-mer frequency, TF over GST control)"
same,binding signal,SPI1,"1.01 fold enrichment (6-mer frequency, TF over GST control)"
same,binding signal,ELK3,"1.01 fold enrichment (6-mer frequency, TF over GST control)"
same,binding signal,HSF1,"2.08 fold enrichment (6-mer frequency, TF over GST control)"
same,binding signal,ETV2,"1.01 fold enrichment (6-mer frequency, TF over GST control)"
same,binding signal,ELF3,"1.05 fold enrichment (6-mer frequency, TF over GST control)"
same,binding signal,CRX,"1.09 fold enrichment (6-mer frequency, TF over GST control)"
CAGATA,binding signal,HSF1,"1.12 fold enrichment (6-mer frequency, TF over GST control)"
same,binding signal,CRX,"1.17 fold enrichment (6-mer frequency, TF over GST control)"
AGAAAG,binding signal,HSF1,"1.87 fold enrichment (6-mer frequency, TF over GST control)"
same,binding signal,CRX,"1.01 fold enrichment (6-mer frequency, TF over GST control)"
GACTAA,binding signal,HSF1,"1.13 fold enrichment (6-mer frequency, TF over GST control)"
same,binding signal,CRX,"1.44 fold enrichment (6-mer frequency, TF over GST control)"
GGATAA,binding signal,HSF1,"1.2 fold enrichment (6-mer frequency, TF over GST control)"
same,binding signal,CRX,"1.75 fold enrichment (6-mer frequency, TF over GST control)"
ATCAAG,binding signal,ELK3,"1.04 fold enrichment (6-mer frequency, TF over GST control)"
same,binding signal,HSF1,"1.03 fold enrichment (6-mer frequency, TF over GST control)"
same,binding signal,ETV2,"1.17 fold enrichment (6-mer frequency, TF over GST control)"
same,binding signal,CRX,"1.19 fold enrichment (6-mer frequency, TF over GST control)"
same,binding signal,ETV3L,"1.06 fold enrichment (6-mer frequency, TF over GST control)"
same,binding signal,SPDEF,"1.01 fold enrichment (6-mer frequency, TF over GST control)"
